In the supplement of paper PMC10849652:
About 7,900 targets were measured; listed, in parts, are those with a hit and a random draw of the rest. About 0.6% of all pairs of compound and target were hits.

Assays:
Assay in all cases: log2 fold change, soluble protein after heating vs DMSO (PISA); higher = thermal stabilisation; K562 cells, 10 uM, 30 min; active = over 0.2 and 3.5 SD of the protein, either way, in both replicates (recomputed)
erlotinib = compound: C#Cc1cccc(Nc2ncnc3cc(OCCOC)c(OCCOC)cc23)c1 [erlotinib]
Summary of the method: (§1)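 K562 cells at 2×10^6 cells/mL were given 10 μM compound for 30 min. Aliquots then went through 3 min of heating across 48°C-58°C, were pooled, and were extracted in PBS with 0.5% NP-40 at 4°C, and the supernatant after 21,000xg for 90 min was quantified by TMTpro 16plex LC-MS/MS with channel sums equalised. Thermal stability relative to control samples, from duplicates, is given as log2 fold change.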

[1] = compound: C/C(=N\NC(=O)C1=CC(=CC=C1)S(=O)(=O)N2CCOCC2)/C3=C(C=CC(=C3)Cl)O
Summary of the method: as §1

[2] = compound: C1=CC(=C(C=C1Cl)C2=NC3=NC=CN=C3C(=N2)NC4=CC=NC=C4)F
Summary of the method: as §1

[3] = compound: C1=CC(=CC=C1C2=NC3=C(N2)C=C(C=C3)C(=O)N)OC4=CC=C(C=C4)Cl
Summary of the method: as §1

[4] = compound: C1=CC2=C(C=CC(=C2)/C=C\3/C(=O)NC(=NCC4=CC=CS4)S3)N=C1
Summary of the method: as §1

[5] = compound: C1=CC2=NC=CN=C2C=C1/C=C/3\C(=O)NC(=O)S3
Summary of the method: as §1

[6] = compound: C1=CC=C(C=C1)C2=NC(=C(N2)C3=CC=NC=C3)C4=CC(=C(C=C4)Cl)O
Summary of the method: as §1

[7] = compound: C1=CC=C2C(=C1)C3=NNC4=CC=CC(=C43)C2=O
Summary of the method: as §1

[8] = compound: C1CCN(C1)C(=O)NC2=CC=CC(=C2)NC3=NC=C(C(=N3)NCCC4=CN=CN4)Br
Summary of the method: as §1

[9] = compound: C1CN(CCC1(CC2=CC=C(C=C2)Cl)N)C3=NC=NC4=C3C=CN4
Summary of the method: as §1

Measured: log2 fold change

RPS13 (UniProt P62277)
inactive: erlotinib -0.156 | [1] -0.17 | [2] -0.544 | [3] 0.088 | [4] -0.11 | [5] -0.053 | [6] -0.088 | [7] -0.015 | [8] 0.101 | [9] -0.184

RFC3 (UniProt P40938)
UniProt P40938, sequence (P40938 whole entry, looked up): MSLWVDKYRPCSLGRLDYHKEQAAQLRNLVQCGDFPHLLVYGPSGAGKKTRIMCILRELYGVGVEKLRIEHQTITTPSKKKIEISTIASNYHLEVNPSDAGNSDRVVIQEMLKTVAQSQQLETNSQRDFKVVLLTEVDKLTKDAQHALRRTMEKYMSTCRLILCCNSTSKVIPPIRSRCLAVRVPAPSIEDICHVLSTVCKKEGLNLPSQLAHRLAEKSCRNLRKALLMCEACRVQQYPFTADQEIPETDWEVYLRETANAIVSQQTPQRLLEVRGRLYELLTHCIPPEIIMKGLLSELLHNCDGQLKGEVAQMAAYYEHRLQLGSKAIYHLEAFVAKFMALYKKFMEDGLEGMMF
inactive: erlotinib -0.04 | [1] 0.108 | [2] 0.033 | [3] 0.005 | [4] 0.066 | [5] 0.007 | [6] 0.046 | [7] 0.046 | [8] -0.06 | [9] 0.054

RPS12 (UniProt P25398)
inactive: erlotinib -0.115 | [1] -0.082 | [2] -0.072 | [3] -0.001 | [4] -0.021 | [5] -0.002 | [6] 0.008 | [7] -0.02 | [8] 0.027 | [9] -0.05

SDHAF2 (UniProt Q9NX18)
active: [1] 0.304
inactive: erlotinib -0.021 | [2] 0.083 | [3] 0.018 | [4] -0.102 | [5] 0.051 | [6] -0.035 | [7] 0.114 | [8] 0.068 | [9] -0.091

RAF1 isoform 2 (UniProt P04049)
UniProt P04049, sequence (P04049 whole entry, looked up): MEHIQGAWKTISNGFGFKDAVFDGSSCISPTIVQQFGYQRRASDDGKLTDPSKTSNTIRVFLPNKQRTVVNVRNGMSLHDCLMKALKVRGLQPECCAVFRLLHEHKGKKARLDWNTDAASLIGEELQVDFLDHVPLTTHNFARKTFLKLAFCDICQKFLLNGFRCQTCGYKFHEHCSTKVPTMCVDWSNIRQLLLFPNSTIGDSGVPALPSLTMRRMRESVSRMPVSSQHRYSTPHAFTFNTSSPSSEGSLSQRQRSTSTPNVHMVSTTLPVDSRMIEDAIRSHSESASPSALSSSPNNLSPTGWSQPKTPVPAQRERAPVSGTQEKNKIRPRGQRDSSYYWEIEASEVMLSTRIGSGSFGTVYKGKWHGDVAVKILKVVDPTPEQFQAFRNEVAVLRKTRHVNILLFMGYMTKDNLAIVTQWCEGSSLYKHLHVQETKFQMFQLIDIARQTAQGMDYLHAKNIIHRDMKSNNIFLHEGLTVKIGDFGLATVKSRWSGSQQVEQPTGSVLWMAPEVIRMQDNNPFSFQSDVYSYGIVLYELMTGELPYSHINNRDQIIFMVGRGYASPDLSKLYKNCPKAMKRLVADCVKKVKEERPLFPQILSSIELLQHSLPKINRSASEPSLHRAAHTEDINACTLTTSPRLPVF
inactive: erlotinib -0.048 | [1] 0.08 | [2] -0.129 | [3] 0.04 | [4] 0.197 | [5] 0.02 | [7] 0.01 | [8] -0.121 | [9] 0.022
active: [6] 0.513

RRAGC (UniProt Q9HB90)
UniProt Q9HB90, sequence (Q9HB90 whole entry, looked up): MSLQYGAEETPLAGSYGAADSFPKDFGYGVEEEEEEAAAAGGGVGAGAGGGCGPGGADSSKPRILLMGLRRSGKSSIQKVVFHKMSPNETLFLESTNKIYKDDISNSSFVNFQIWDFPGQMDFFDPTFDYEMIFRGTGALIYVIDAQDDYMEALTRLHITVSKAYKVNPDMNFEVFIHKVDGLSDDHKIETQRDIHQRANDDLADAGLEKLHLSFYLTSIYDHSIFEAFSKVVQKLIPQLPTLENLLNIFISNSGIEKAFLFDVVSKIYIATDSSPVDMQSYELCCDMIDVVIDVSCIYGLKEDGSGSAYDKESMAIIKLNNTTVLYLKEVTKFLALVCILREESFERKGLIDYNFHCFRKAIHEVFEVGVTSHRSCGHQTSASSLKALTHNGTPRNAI
inactive: erlotinib 0.014 | [1] 0.03 | [2] 0.047 | [3] -0.007 | [4] 0.019 | [5] 0.013 | [6] -0.051 | [7] -0.02 | [8] 0.014 | [9] 0.052

RPS14 (UniProt P62263)
inactive: erlotinib -0.166 | [1] -0.077 | [2] -0.124 | [3] 0.027 | [4] -0.149 | [5] -0.04 | [6] 0.039 | [7] 0.045 | [8] 0.031 | [9] -0.126

SLC1A5 (UniProt Q15758)
inactive: erlotinib -0.001 | [1] 0.003 | [2] 0.043 | [3] 0.002 | [4] -0.051 | [5] 0.006 | [6] 0.075 | [7] -0.046 | [8] -0.052 | [9] 0.089

RIC8A isoform 3 (UniProt Q9NPQ8)
inactive: erlotinib 0.063 | [1] 0.114 | [2] 0 | [3] -0.031 | [4] 0.114 | [5] -0.052 | [6] 0.005 | [7] -0.021 | [8] -0.071 | [9] -0.057

RNF167 (UniProt Q9H6Y7)
inactive: erlotinib -0.133 | [1] -0.073 | [2] -0.069 | [3] 0.052 | [4] 0.025 | [5] 0.025 | [6] -0.004 | [7] -0.07 | [8] -0.018 | [9] -0.009

RPP14 (UniProt O95059)
UniProt O95059, sequence (O95059 whole entry, looked up): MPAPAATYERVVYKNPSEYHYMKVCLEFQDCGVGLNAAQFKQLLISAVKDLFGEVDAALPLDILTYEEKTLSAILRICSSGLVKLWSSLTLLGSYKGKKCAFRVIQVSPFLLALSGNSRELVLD
inactive: erlotinib -0.047 | [1] 0.09 | [2] -0.077 | [3] 0.059 | [4] -0.046 | [5] -0.023 | [6] 0.012 | [7] -0.022 | [8] -0.017 | [9] 0.021

RPS2 (UniProt P15880)
inactive: erlotinib -0.199 | [1] -0.138 | [2] -0.323 | [3] 0.047 | [4] -0.1 | [5] -0.039 | [6] -0.064 | [7] -0.041 | [8] 0.086 | [9] -0.162

RHOXF2 (UniProt Q9BQY4)
inactive: erlotinib -0.067 | [1] -0.137 | [2] -0.002 | [3] 0.003 | [4] -0.06 | [5] 0.054 | [6] 0.06 | [7] -0.026 | [8] 0.036 | [9] 0.011

SCCPDH (UniProt Q8NBX0)
UniProt Q8NBX0, sequence (Q8NBX0 whole entry, looked up): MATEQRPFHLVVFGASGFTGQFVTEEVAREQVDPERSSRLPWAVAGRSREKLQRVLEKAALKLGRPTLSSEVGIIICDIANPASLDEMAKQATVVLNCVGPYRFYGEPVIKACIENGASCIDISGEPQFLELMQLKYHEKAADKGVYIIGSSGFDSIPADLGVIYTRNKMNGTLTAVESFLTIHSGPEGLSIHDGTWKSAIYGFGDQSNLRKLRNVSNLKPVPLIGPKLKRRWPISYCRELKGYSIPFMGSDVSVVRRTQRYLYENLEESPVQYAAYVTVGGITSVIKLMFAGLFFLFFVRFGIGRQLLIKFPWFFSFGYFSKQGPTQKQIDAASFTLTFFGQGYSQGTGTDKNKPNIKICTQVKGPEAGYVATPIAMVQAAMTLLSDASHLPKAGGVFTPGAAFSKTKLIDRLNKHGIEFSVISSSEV
inactive: erlotinib -0.047 | [1] -0.021 | [2] 0.079 | [3] -0.065 | [4] 0.019 | [5] 0.051 | [6] 0.037 | [7] 0.03 | [8] 0.011 | [9] 0.064

SEH1L isoform 1 (UniProt Q96EE3)
inactive: erlotinib 0.018 | [1] 0.073 | [2] 0.012 | [3] 0.043 | [4] 0.049 | [5] 0.064 | [6] 0 | [7] -0.06 | [8] -0.02 | [9] 0.035

SEC23IP (UniProt Q9Y6Y8)
inactive: erlotinib 0.03 | [1] 0.022 | [2] -0.013 | [3] -0.037 | [4] 0.028 | [5] 0.229 | [6] -0.023 | [7] -0.027 | [8] -0.008 | [9] -0.061

SLC12A9 (UniProt Q9BXP2)
UniProt Q9BXP2, sequence (Q9BXP2 whole entry, looked up): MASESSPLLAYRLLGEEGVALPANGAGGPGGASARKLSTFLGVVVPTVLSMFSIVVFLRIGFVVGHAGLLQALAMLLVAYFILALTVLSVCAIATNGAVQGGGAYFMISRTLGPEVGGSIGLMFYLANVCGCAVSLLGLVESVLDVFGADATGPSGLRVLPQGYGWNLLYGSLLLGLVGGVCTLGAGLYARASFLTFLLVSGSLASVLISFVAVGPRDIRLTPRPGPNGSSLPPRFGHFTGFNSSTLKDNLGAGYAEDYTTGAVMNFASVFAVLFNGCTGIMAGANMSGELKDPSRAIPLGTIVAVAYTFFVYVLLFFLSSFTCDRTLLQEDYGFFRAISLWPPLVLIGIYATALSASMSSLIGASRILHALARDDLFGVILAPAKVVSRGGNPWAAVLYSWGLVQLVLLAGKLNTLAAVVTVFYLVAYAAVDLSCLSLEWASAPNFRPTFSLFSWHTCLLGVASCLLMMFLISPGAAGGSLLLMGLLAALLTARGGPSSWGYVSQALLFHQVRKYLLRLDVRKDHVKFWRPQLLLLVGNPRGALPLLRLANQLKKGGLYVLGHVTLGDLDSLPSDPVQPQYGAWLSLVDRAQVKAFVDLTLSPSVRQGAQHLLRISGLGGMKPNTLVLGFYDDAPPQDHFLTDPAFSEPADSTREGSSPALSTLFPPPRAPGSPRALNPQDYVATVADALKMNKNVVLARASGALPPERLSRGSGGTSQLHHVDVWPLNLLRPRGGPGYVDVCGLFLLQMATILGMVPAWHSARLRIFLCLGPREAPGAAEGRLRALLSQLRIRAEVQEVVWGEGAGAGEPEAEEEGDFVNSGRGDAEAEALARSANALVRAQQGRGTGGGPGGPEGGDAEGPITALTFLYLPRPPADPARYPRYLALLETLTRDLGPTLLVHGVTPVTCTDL
inactive: erlotinib 0.023 | [1] 0.03 | [2] 0.039 | [3] -0.013 | [4] -0.04 | [5] 0.021 | [6] 0.016 | [7] -0.015 | [8] -0.019 | [9] -0.012

RARS2 (UniProt Q5T160)
UniProt Q5T160, sequence (Q5T160 whole entry, looked up): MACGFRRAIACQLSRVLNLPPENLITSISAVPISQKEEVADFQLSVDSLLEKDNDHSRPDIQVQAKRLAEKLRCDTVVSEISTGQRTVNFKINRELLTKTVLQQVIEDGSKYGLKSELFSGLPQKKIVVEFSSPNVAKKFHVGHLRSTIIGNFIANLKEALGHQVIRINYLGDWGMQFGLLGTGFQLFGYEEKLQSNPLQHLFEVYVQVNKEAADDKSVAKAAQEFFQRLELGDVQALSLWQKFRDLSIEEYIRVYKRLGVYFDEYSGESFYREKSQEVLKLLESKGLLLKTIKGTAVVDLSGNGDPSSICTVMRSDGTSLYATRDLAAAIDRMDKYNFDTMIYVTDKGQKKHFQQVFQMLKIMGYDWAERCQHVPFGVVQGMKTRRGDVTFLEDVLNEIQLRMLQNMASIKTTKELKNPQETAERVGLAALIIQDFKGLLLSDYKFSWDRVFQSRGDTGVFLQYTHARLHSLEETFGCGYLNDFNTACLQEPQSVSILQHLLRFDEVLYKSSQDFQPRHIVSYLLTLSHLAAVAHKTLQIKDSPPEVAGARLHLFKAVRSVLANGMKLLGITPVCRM
inactive: erlotinib 0.009 | [1] 0.057 | [2] 0.063 | [3] 0.029 | [4] 0.015 | [5] 0.014 | [6] 0.056 | [7] 0 | [8] 0.022 | [9] 0.038

SCYL3 isoform 2 (UniProt Q8IZE3)
inactive: erlotinib 0.046 | [1] 0.055 | [2] 0.07 | [3] -0.05 | [4] 0.068 | [5] -0.024 | [6] 0.058 | [7] 0.014 | [8] 0.093 | [9] 0.123

SLC19A1 (UniProt P41440)
inactive: erlotinib -0.023 | [1] 0.029 | [2] 0.159 | [3] 0.022 | [4] -0.006 | [5] 0.103 | [6] 0.118 | [7] -0.008 | [8] -0.009 | [9] 0.08

ROCK1 (UniProt Q13464)
inactive: erlotinib 0.049 | [1] -0.025 | [2] 0.042 | [3] -0.007 | [4] 0.199 | [5] 0.027 | [6] -0.007 | [7] -0.018 | [8] 0.032 | [9] 0.205

RIOK2 (UniProt Q9BVS4)
inactive: erlotinib -0.081 | [1] -0.064 | [2] -0.149 | [3] 0.097 | [4] -0.043 | [5] -0.055 | [6] -0.01 | [7] 0.055 | [8] 0.035 | [9] -0.209

RDH11 (UniProt Q8TC12)
inactive: erlotinib -0.007 | [1] -0.03 | [2] 0.102 | [3] 0.068 | [4] 0.084 | [5] -0.1 | [6] 0.029 | [7] 0.04 | [8] -0.044 | [9] -0.043

RNF220 (UniProt Q5VTB9)
inactive: erlotinib 0.017 | [1] 0.034 | [2] 0.017 | [3] 0.011 | [4] 0.034 | [5] 0.03 | [6] 0.026 | [7] 0.011 | [8] -0.008 | [9] -0.022

RAD51 (UniProt Q06609)
UniProt Q06609, sequence (Q06609 whole entry, looked up): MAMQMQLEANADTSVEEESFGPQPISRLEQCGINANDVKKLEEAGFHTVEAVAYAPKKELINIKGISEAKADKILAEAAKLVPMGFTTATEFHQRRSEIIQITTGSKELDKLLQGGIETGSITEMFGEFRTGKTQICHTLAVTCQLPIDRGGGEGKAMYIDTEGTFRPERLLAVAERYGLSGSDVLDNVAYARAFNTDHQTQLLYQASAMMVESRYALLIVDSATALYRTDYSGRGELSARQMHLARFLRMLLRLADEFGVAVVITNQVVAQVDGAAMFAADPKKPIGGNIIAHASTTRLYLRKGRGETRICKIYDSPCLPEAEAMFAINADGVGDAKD
inactive: erlotinib 0.29 | [1] 0.06 | [2] 0.044 | [3] 0.032 | [4] 0.067 | [5] 0.017 | [6] -0.025 | [7] -0.032 | [8] -0.014 | [9] 0.013

RHEB (UniProt Q15382)
inactive: erlotinib 0.028 | [1] 0.042 | [2] 0.075 | [3] -0.041 | [4] 0.008 | [5] 0.008 | [6] -0.008 | [7] -0.004 | [8] -0.005 | [9] 0.041

SAAL1 (UniProt Q96ER3)
UniProt Q96ER3, sequence (Q96ER3 whole entry, looked up): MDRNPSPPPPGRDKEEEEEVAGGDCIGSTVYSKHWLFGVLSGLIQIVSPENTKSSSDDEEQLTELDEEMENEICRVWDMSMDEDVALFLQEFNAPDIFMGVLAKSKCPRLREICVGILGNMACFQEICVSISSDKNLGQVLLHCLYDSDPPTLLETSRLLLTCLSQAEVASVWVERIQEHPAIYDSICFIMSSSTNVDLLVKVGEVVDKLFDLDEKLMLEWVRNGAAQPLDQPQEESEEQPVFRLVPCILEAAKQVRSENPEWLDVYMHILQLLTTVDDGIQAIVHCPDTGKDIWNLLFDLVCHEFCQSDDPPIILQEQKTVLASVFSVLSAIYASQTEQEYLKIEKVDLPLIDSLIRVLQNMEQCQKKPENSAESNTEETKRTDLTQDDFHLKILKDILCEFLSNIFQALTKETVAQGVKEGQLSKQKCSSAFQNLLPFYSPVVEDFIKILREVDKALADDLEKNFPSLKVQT
inactive: erlotinib -0.044 | [1] 0.028 | [2] 0.046 | [3] 0.022 | [4] -0.033 | [5] 0.125 | [6] -0.041 | [7] -0.007 | [8] 0.042 | [9] -0.03

SCPEP1 (UniProt Q9HB40)
UniProt Q9HB40, sequence (Q9HB40 whole entry, looked up): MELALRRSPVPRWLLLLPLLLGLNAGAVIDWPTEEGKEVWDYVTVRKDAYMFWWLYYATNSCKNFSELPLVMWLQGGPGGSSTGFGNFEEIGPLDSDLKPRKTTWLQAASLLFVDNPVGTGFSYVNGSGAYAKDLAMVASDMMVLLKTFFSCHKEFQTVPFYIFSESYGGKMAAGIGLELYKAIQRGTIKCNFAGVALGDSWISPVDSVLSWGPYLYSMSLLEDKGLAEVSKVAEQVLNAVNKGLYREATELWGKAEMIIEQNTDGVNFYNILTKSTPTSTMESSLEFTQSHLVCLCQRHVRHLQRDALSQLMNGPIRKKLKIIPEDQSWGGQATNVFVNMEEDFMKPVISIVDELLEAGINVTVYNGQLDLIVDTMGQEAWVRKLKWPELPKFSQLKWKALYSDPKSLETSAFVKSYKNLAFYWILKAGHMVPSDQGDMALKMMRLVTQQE
inactive: erlotinib -0.002 | [1] 0.017 | [2] 0.064 | [3] 0.015 | [4] -0.024 | [5] 0.058 | [6] -0.013 | [7] 0.017 | [8] -0.012 | [9] 0.079

RHOA (UniProt P61586)
UniProt P61586, sequence (P61586 whole entry, looked up): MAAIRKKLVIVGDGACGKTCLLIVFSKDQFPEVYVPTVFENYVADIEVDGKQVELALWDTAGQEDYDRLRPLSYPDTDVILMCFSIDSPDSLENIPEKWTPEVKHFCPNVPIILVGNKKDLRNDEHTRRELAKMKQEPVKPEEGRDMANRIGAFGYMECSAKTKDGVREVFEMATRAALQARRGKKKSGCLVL
inactive: erlotinib 0.028 | [1] -0.029 | [2] 0.012 | [3] -0.052 | [4] -0.094 | [5] -0.161 | [6] 0.114 | [7] 0.018 | [8] -0.05 | [9] 0.01
